Compound activity from PubChem BioAssay.
D2 PAM-1 – positive allosteric modulators of human D2 dopamine receptor; P14416; 0.23% of 360,000 active; potentiation, % (test concentration not listed); DiscoveRx D2 beta-arrestin cells, luminescence, 90 min; 100% = 57 uM dopamine signal; in the data active = potentiation above about 50%; inconclusive = mostly about 30% to 49%
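PathHunter D2 cells, attached overnight at 37 deg C, received compound in DMSO plus dopamine at EC20 (50 nM final) for 90 min at 37 deg C. Beta-arrestin recruitment was read as luminescence after 1 h with detection reagent at ambient temperature.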
D2 antag – D2 dopamine receptor (human) antagonism; AID 485344; inhibition, % at 10 µM; HEK293 TREx D2 cells, calcium flux, dopamine EC80; 2% of 340,000 active; in the data active = inhibition above about 30%; inactive = below that, where a call was filed; note: 0% is about no effect
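HEK293 T-REx D2 cells, tet-induced, calcium dye no-wash. Cpd pintool add, 180 s kinetic, then EC80 DA, 180 s kinetic. Ca flux read.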
D2 ag-1 – agonists of human D2 dopamine receptor (beta-arrestin). P14416. DiscoveRx PathHunter D2 beta-arrestin, luminescence, 90 min; 100% = 57 uM dopamine signal. activation, % (concentration not given with the values). 0.084% of 360,000 active. AID 624465; in the data active = activation above about 40%; inconclusive = between about 15% and that limit
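DiscoveRx PathHunter D2 beta-arrestin cells (2,100/well) attached overnight, then compound-stimulated 90 min at 37 C in HBSS/10 mM HEPES/0.1% Tween-20 buffer; beta-galactosidase complementation read by luminescence after 1 h at ambient temperature. Dopamine 57 uM final (EC100) as control.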
D2 ag-2 – agonists of human D2 dopamine receptor | P14416 | HEK293 T-REx D2 cells, calcium flux agonist mode | activation, % at 2 µM | 0.53% of 340,000 active | AID 485358;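 active = activation over 3 SD above normal in the single-dose calcium agonist read, cut at about 30% in these data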; note: 0% is about no effect
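In this primary screen, compounds producing a positive calcium signal within 180 s of addition to tetracycline-induced, force-coupled HEK293 Trex D2 cells are flagged; cells are dye-loaded with a no-wash calcium kit beforehand.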
D2 PAM-2 – D2 dopamine receptor (human) potentiation | P14416 | HEK293 T-REx D2, calcium flux, EC20 dopamine potentiation | potentiation, % at 10 µM | 0.34% of 340,000 active;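 active = potentiation over 3 SD above the plate norm, cut at about 30% in these data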; note: 0% is about no effect
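Primary screen. Calcium kinetics in induced HEK293 T-REx D2 cells: compound pre-addition 180 s, EC20 dopamine, 180 s more.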
D3 arrestin ag – D3 receptor agonism confirmed, beta-arrestin readout. Potency, µM (highest dose often 76.9 µM), for the others: at the top dose activation, actives largely listed as activators. shares compounds with D2 ag-2. 4% of 2,300 active. DiscoveRx D3 beta-arrestin cells, luminescence, 90 min;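 note: potency is the fitted concentration of half-maximal effect; 100% = dopamine control response; nearly all actives have a fitted effect of over 70% in size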
Target sequence (P35462 whole entry, looked up): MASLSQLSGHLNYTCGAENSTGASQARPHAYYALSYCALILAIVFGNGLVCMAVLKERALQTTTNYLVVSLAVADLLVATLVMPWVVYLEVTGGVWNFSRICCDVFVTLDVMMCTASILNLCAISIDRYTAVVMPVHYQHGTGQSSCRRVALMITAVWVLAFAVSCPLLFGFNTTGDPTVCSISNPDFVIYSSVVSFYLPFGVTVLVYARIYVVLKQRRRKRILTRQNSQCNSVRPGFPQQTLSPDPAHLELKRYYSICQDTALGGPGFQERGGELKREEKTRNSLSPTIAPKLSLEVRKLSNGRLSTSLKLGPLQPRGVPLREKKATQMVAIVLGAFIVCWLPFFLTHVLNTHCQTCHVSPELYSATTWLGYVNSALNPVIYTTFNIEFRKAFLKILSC
D2 ag-3 – counter-screen for D3 agonists: human D2 dopamine receptor agonism; shares compounds with D2 ag-2; DiscoveRx PathHunter D2 beta-arrestin, luminescence, 90 min; response scale: percent relative to full dopamine signal; Potency, µM (titrated, usually from 76.9 µM), for the others: at the top dose activation, actives largely listed as activators; 5.9% of 2,300 active; AID 720507; note: potency is the fitted concentration of half-maximal effect; % of control where 0% means no effect; nearly all actives have a fitted effect of over 70% in size
* marks the source's active call; other numbers are inactive results; ? = inconclusive; . = no result given. Only some compounds are listed: those with a hit (about 2.4% of all), similar ones and a draw of the others. Unless noted, calls come from the whole dose curve; as a rule, active = well fitted activation curve with a large enough effect; inconclusive = small, poorly fitted or top-dose-only effect; inactive = flat fitted curve, though single readings scatter.

SMILES	D2 PAM-1	D2 antag	D2 ag-1	D2 ag-2	D2 PAM-2	D3 arrestin ag	D2 ag-3
COc1ccc(N2CCN(c3nc(Cl)nc(Nc4ccc(F)cc4)n3)CC2)cc1	-0.6	3.7	0.4	3.8	1.4	.	.
CC(CCc1ccccc1)NC(=O)c1ccc(C(=O)NC(C)CCc2ccccc2)cc1 (stereo not given)	-14.0	-2.8	0.4	0.0	12.6	.	.
COc1ccccc1CNCC(=O)Nc1cc(S(=O)(=O)N2CCCCCC2)ccc1Cl	-20.9	85.5*	0.7	-0.1	-5.2	23.2%	29.7%
C/C(=N\NC(=S)NC1CCCCC1)c1ccccc1	-43.8	40.7*	11.2	44.6*	-22.7	2.5%	30.0%
CC(=O)Nc1cccc(C(=O)/C=C/c2ccc(/C=C/C(=O)c3cccc(NC(C)=O)c3)cc2)c1	.	0.0	.	0.7	-4.1	.	.
CC1CC(C)(C)N(C(=O)CN2CCN(C)CC2)c2ccccc21 (stereo not given)	-3.5	6.7	-3.8	0.2	4.0	.	.
Cc1cccc(C)c1N1CCN(CCn2c(=S)[nH]c3ccccc3c2=O)CC1	-3.4	71.4*	-3.7	29.9	-20.4	-2.1%	8.2%
CCCN(CC(=O)Nc1ccc(Cl)cc1Cl)C(=O)/C=C/c1ccco1	-16.9	17.3	1.0	41.6*	-16.9	-3.0%	0.4%
N#C/C(=C/c1ccc(N2CCOCC2)o1)c1nc2ccccc2[nH]1	-13.3	-15.8	1.2	25.2	3.3	?	2.7%
O=c1oc(-c2ccc(F)cc2)nc2ccsc12	-19.2	0.1	-2.7	0.0	-4.3	.	.
CCN(CC)c1ccc(NS(=O)(=O)c2cc3[nH]c(=O)c(=O)[nH]c3cc2C)c(C)c1	.	.	.	-0.7	-7.8	.	.
CC1CCCC(NC(=O)COC(=O)c2ccc3ncsc3c2)C1C (stereo not given)	-4.1	.	-1.1	.	.	-1.6%	3.8%
O=C(N1CCN(c2ccccc2)CC1)C(F)(F)C(F)(F)F	0.4	2.2	-0.3	23.2	-14.9	-11.7%	7.2%
O=C(NNC1CCN(Cc2ccccc2)CC1)c1ccccc1	-27.5	.	-1.7	.	.	.	.
CCN(CCCC(=O)c1ccc(F)cc1)CCc1ccccc1	-23.6	101.6*	12.8	82.9*	-22.2	?	16.6%
CC(NC(=O)CCC(=O)N1CCCCCC1)c1ccccc1 (stereo not given)	2.7	10.1	-0.1	44.4*	-23.4	-1.3%	-1.6%
COc1ccc(S(=O)(=O)NCC2CCCN(Cc3ccccc3C)C2)cc1 (stereo not given)	-4.2	-17.5	-7.4	0.7	-4.5	.	.
S=C(NCc1ccccc1)NC1CCCCC1	-6.6	2.8	-0.5	-0.1	-10.6	.	.
Cc1[nH]n2cnnc2c(=O)c1Br	-0.1	-18.1	0.8	-0.6	23.8	.	.
CCOC(=O)Cc1csc(NC(=O)CN2CCOCC2)n1	-4.1	9.2	0.7	-0.2	2.9	-5.7%	0.1%
COC(=O)c1[nH]c2ccccc2c1NC(=O)CN1CCN(C(=O)c2ccco2)CC1	9.4	20.6	?	58.1*	-19.4	?	19.5%
O=C(NCC1CCCO1)c1cc(S(=O)(=O)N2CCOCC2)ccc1Cl (stereo not given)	-12.2	-14.7	-4.1	0.2	-2.8	.	.
COc1ccc(O)c(/C=N/NC(=O)CCC(=O)Nc2cccc(C)c2)c1	-7.3	-5.0	-2.7	0.1	-5.5	.	.
O=C(CSc1ncccn1)Nc1cccc2ccccc12	1.5	19.1	-0.6	0.2	11.9	-2.2%	-3.0%
O=C(Nc1ccnn1C1CCN(Cc2cc3ccccc3[nH]2)CC1)C1CCOC1 (stereo not given)	.	28.1	.	41.6*	-22.0	-5.6%	0.1%
SMILES	D2 PAM-1	D2 antag	D2 ag-1	D2 ag-2	D2 PAM-2	D3 arrestin ag	D2 ag-3
CCOc1ncccc1C(=O)OCc1cccc([N+](=O)[O-])c1	2.2	0.4	-1.2	0.6	1.4	.	.
Cn1c2ccccc2n2c(=O)c(=O)n(CC(=O)N3CCCc4ccccc43)nc12	.	-40.4	.	-0.8	28.3	.	.
O=C1CS/C(=N/N=C/c2ccco2)N1Cc1ccc(F)cc1	-22.4	9.6	-2.7	-0.4	5.9	.	.
Nc1c(Cl)cc(-c2[nH]c3cc(C(=O)NCCO)ccc3c(=O)c2O)cc1Cl	3.0	9.4	3.3	-0.4	2.6	25.4%	2.3%
Cn1c(=O)c2c(c3ccccc31)OC(=O)CC2c1ccc(C(F)(F)F)cc1 (stereo not given)	.	.	.	-0.4	8.2	.	.
Cc1ccc(S(=O)(=O)N2CCOCC2)cc1NC(=O)CSc1ncccn1	3.2	8.6	-1.6	2.1	-13.1	.	.
S=C(NCCCc1ccccc1)NC1CCCCC1	-21.1	-3.3	-3.3	36.6*	-19.5	5.4%	-0.6%
CC(CCc1ccc(O)cc1)N(C)CCc1ccccc1 (stereo not given)	-16.1	90.7*	-1.0	38.7*	-25.0	1.3%	-0.1%
COC(=O)c1cc2oc3ccccc3c2n1Cc1cc(C)ccc1C	.	.	.	-0.5	29.5	.	.
Cc1cc(Cl)ccc1Oc1ncc(CN2CCN(c3ccccc3)CC2)s1	17.4	83.6*	?	64.6*	-26.7	?	31.6µM*
Cc1cc2nc(CS(=O)(=O)c3ccccc3)cc(=O)n2[nH]1	-0.7	-21.8	1.9	0.6	6.5	.	.
COc1ccc(C(=O)NCc2cnn(C)c2)cc1OC1CCN(C(C)C)CC1	-1.9	-0.4	2.6	1.1	-2.1	.	.
Cc1cc(C)c(NC(N)=S)c(C)c1	-3.7	5.6	-5.1	0.2	-1.0	-0.1%	-3.7%
O=C1C2CCCN2C(=O)N1CCCN1CCN(c2cccc(Cl)c2)CC1 (stereo not given)	-23.7	31.3*	1.9	26.5	-28.5	-13.0%	0.1%
Cc1nc2ncnn2c(C)c1CCC(=O)NCCCN1CCN(c2cccc(Cl)c2)CC1	-0.5	72.5*	?	75.8*	-18.2	8.8%	?
CC(CCc1ccc(O)cc1)NCc1ccc(Br)cc1 (stereo not given)	-16.0	31.7*	0.5	38.8*	-14.6	?	2.2%
CCc1ccc(OCC(O)CN2CCN(c3ccccc3)CC2)cc1 (stereo not given)	-12.4	109.5*	?	74.1*	-13.2	?	?
COc1ccccc1N1CCN(CCCNC(=O)Nc2ccccc2C)CC1	-11.5	86.9*	2.2	23.3	-25.6	-11.5%	2.7%
